Shown are actives, neighbours in structure and some others; about 1.4% of the full set was active somewhere.
MCL1-BIM inh = inhibitors of human MCL1 binding to BIM-BH3 peptide. GST-MCL1 / FITC-Bim-BH3 fluorescence polarization. inhibition, % at 10.9 µM. 0.68% of 320,000 active. AID 2057;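 active = inhibition above the mean inhibition of all tested compounds plus 3 SD, set per campaign, cut at about 40% in these data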;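 also: higher means more loss of mP so more displacement of Bim peptide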
BCLXL inh = inhibitors of human Bcl-xL; Q07817; GST-Bcl-xL / FITC-Bim BH3 peptide fluorescence polarization; inhibition, % at 10.9 µM; 0.7% of 320,000 active; AID 2129;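 active = inhibition above the mean of all tested compounds plus 3 SD, cutoff set per campaign, cut at about 30% in these data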;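 also: inhibitors lower millipolarization by displacing the labeled peptide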
MEX-5 binding = C. elegans MEX-5 TCR-2 RNA binding activity; activity score (negative = inhibition of binding), % at 10 µM; MEX-5/FITC-TCR2 RNA binding, fluorescence polarization; hits give low values; 0.38% of 300,000 active;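 active = inhibition past about -25% in most replicates, and total fluorescence under double the plate's negative control median, limit read from the data; inconclusive = replicates evenly split on the limit, or fluorescence at least double controls; inactive = too little inhibition in most replicates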
GLD-1 TGE inh = GLD-1-TGE RNA interaction inhibition (C. elegans). Q17339. purified GLD-1 + fluorescein TGE RNA, fluorescence polarization. inhibition, % at 5.96 µM. 0.44% of 320,000 active. AID 2280;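 active = percent inhibition above a per-plate cutoff, the plate mean of test compounds plus 3 SD, cut at about 30% in these data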
Target sequence (Q17339 whole entry, looked up): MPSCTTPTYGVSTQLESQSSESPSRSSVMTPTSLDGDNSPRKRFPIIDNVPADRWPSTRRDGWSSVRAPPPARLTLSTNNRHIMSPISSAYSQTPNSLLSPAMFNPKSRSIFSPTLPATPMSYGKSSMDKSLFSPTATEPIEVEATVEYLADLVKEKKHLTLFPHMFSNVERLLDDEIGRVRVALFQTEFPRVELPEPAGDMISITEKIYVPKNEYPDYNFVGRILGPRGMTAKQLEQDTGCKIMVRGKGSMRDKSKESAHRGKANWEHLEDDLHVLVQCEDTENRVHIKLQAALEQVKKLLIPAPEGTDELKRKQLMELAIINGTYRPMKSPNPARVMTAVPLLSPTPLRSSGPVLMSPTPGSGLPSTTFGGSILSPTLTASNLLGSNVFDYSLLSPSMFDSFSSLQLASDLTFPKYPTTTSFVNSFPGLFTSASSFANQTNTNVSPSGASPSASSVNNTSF
eLon inh = inhibitors of E. coli Lon protease. P0A9M0. purified E. coli Lon protease, fluorescence polarization. inhibition, % at 7.94 µM. 0.42% of 360,000 active. AID 602123; in the data active = inhibition above about 13%, passing the limit was not always enough
BCLXL inh confirm = Bcl-xL (human) inhibition, MCL1 counter-screen confirmation. shares compounds with MCL1-BIM inh. GST-Bcl-xL / FITC-Bim BH3 peptide FP binding. inhibition, % at 10.9 µM. 54% of 1,700 active. AID 2166;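 active = inhibition above a cutoff equal to the mean inhibition of all tested compounds plus 3 SD, cut at about 30% in these data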
MCL1 inh confirm = MCL1-BIM-BH3 interaction inhibition, confirmation; shares compounds with MCL1-BIM inh; GST-MCL1 / FITC-Bim-BH3 fluorescence polarization; inhibition, % at 10.9 µM; 61% of 1,700 active;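 active = inhibition above the average of all tested compounds plus 3 SD, cut at about 40% in these data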
GLD-1 TGE cf = confirmation of C. elegans GLD-1 TGE RNA binding inhibitors; shares compounds with GLD-1 TGE inh; GLD-1/FL-TGE RNA fluorescence polarization, biochemical; inhibition, % at 5.96 µM; 10% of 550 active;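 active = average inhibition across triplicates above the hit cutoff set in the primary screen, cut at about 32% in these data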
eLon confirm = E. coli Lon inhibition confirmation; 31% of 1,400 active; inhibition, % at 7.94 µM; shares compounds with eLon inh; purified E. coli Lon, fluorescence polarization; in the data active = inhibition above about 16%
Large screens that a line does not name were inactive (follow-up assays come after a bar, where shown).

Cc1ccc[n+](-c2nc([O-])sc2C=O)c1	MCL1-BIM inh active, BCLXL inh 173, GLD-1 TGE inh 156, eLon inh 92 (no result: MEX-5 binding) | BCLXL inh confirm 169 | MCL1 inh confirm active | eLon confirm 148
O=C(O)c1ccccc1C1=Nc2ccc(O)cc2Oc2cc(O)ccc21	MCL1-BIM inh 196, BCLXL inh 167, MEX-5 binding inconclusive, GLD-1 TGE inh 135, eLon inh 78 | BCLXL inh confirm 142 | MCL1 inh confirm 178 | eLon confirm 97
O=C(COC(=O)c1cc(-c2cccc3ccccc23)nc2ccccc12)NC1CCS(=O)(=O)C1 (configuration not stated)	MCL1-BIM inh 185, BCLXL inh 152, GLD-1 TGE inh 97, eLon inh 178 | BCLXL inh confirm 63 | MCL1 inh confirm 80 | eLon confirm inactive
CSc1cccc(NC(=O)C2CC(=O)N(c3ccc4c(c3)OCCO4)C2)c1 (configuration not stated)	none (no result: MCL1-BIM inh, BCLXL inh, MEX-5 binding, GLD-1 TGE inh)
Cc1cccc(NC(=O)CSc2nnc(-c3ccco3)c(-c3ccco3)n2)c1C	MCL1-BIM inh 41, eLon inh 89 | BCLXL inh confirm 98 | MCL1 inh confirm 141 | eLon confirm inactive
COc1ccc(CNC(=O)C(C)OC(=O)c2cccs2)cc1 (configuration not stated)	none
CC(=O)N/N=C/c1cc(C(C)(C)C)cc(/C=N/NC(C)=O)c1O	MCL1-BIM inh 89, BCLXL inh 94, GLD-1 TGE inh 156, eLon inh 41 | BCLXL inh confirm 86 | MCL1 inh confirm 115 | eLon confirm 75
Clc1ccccc1C1=CC(c2ccco2)n2ncnc2N1 (configuration not stated)	MCL1-BIM inh 50, BCLXL inh 49, eLon inh 31 | BCLXL inh confirm 34 | MCL1 inh confirm 44 | eLon confirm inactive
CCN(C(=O)COC(=O)c1cc(-c2cccc3ccccc23)nc2ccccc12)C1CCS(=O)(=O)C1 (configuration not stated)	MCL1-BIM inh 98, BCLXL inh 91, GLD-1 TGE inh 39, eLon inh 40 (no result: MEX-5 binding) | BCLXL inh confirm 50 | MCL1 inh confirm 73 | GLD-1 TGE cf inactive | eLon confirm 18
CCOC(=O)C1CCN(C(=O)c2ccc3c(c2)NC(=O)/C(=C/c2ccccc2)S3)CC1	none
Fc1ccc(-c2nc3c(Cl)cc(C(F)(F)F)cn3c2Cl)cc1	MEX-5 binding -26.1, GLD-1 TGE inh 37.5 | GLD-1 TGE cf inactive
CNc1cccc2c1C(=O)c1ccccc1C2=O	MCL1-BIM inh 92, BCLXL inh 82, GLD-1 TGE inh 46, eLon inh 50 | BCLXL inh confirm 84 | MCL1 inh confirm 95 | GLD-1 TGE cf inactive | eLon confirm 41
O=Cc1ccc2noc(-c3ccc(F)cc3)c2c1	MCL1-BIM inh 106, BCLXL inh 101, MEX-5 binding inconclusive, GLD-1 TGE inh 103, eLon inh 20 | BCLXL inh confirm 123 | MCL1 inh confirm 163 | eLon confirm 110
CN1CCc2c(sc3c2C(=O)NC(c2ccccn2)N3)C1 (configuration not stated)	MCL1-BIM inh 66, BCLXL inh 64, MEX-5 binding -51, GLD-1 TGE inh 37, eLon inh 24 | BCLXL inh confirm 41 | MCL1 inh confirm 52 | eLon confirm inactive
CCN1CCN(C(=O)C(C)Nc2cc(Cl)c(OC)cc2OC)CC1 (configuration not stated)	MCL1-BIM inh 48.3, BCLXL inh 53.3, GLD-1 TGE inh 35.7 | GLD-1 TGE cf inactive
CN(c1ccc(C(=O)NCCCn2ccnc2)cc1)S(C)(=O)=O	none
Cc1cc2ncn(-c3ncccc3[N+](=O)[O-])c2cc1C	MCL1-BIM inh 102, BCLXL inh 85, GLD-1 TGE inh 80, eLon inh 25 | BCLXL inh confirm inactive | MCL1 inh confirm inactive | eLon confirm inactive
O=C1C=C(N(CCO)Cc2ccccc2)c2ccccc2C1=O	none (no result: MCL1-BIM inh, BCLXL inh, GLD-1 TGE inh)
COc1ccc(NC(=O)CSc2ccc3c4c(cccc24)C(=O)c2ccccc2-3)cc1	none
C/C(=N\OCC(=O)OCC(=O)NC(=O)c1ccc(OC(F)F)cc1)c1ccc2c(c1)OCO2	none
CCCCn1cnc2c(c1=O)c1nc3ccccc3nc1n2Cc1ccc2c(c1)OCO2	none
COc1cc(OC)c(OC)cc1/C=C/c1cc(C(=O)O)c2ccccc2n1	none
Cc1cc(=O)oc2c(CN3CCC(C)CC3)c(O)c(Cl)cc12	MCL1-BIM inh 142, BCLXL inh 105, MEX-5 binding -40, GLD-1 TGE inh 119, eLon inh 25 | BCLXL inh confirm 80 | MCL1 inh confirm 113 | eLon confirm 39
COc1ccc(C(=O)Nc2cc(C)nn2-c2ccc(F)cc2)cc1	none
COc1ccc2c(c1)c1nc3ccccc3nc1n2Cc1ccc(OC)c(OC)c1	MCL1-BIM inh 55, BCLXL inh 50, MEX-5 binding -26, GLD-1 TGE inh 52, eLon inh 97 | BCLXL inh confirm 60 | MCL1 inh confirm 62 | eLon confirm inactive
Cc1cc2ncn(/N=C/c3ccc([N+](=O)[O-])s3)c2cc1C	none
Cc1cc(=O)oc2c(CN3CCCC3)c(O)c(Cl)cc12	none
O=C1c2ccccc2C(=O)c2c1cccc2N(CCO)CCO	MCL1-BIM inh 65, BCLXL inh 72, MEX-5 binding -42, GLD-1 TGE inh 46, eLon inh 27 | BCLXL inh confirm 58 | MCL1 inh confirm 77 | GLD-1 TGE cf 50 | eLon confirm 20
Cc1ccccc1NC(=O)Cc1nnc(SCC(=O)NC2CCCC2)n1C	none
CC(=O)N1CCN(S(=O)(=O)c2ccc(F)c(Cl)c2)CC1	none
O=C(COc1cccnc1[N+](=O)[O-])Nc1ncc(Cl)cc1Cl	MCL1-BIM inh 78, BCLXL inh 64, eLon inh 18 (no result: MEX-5 binding) | BCLXL inh confirm 61 | MCL1 inh confirm 98 | eLon confirm inactive
O=C(c1nc2ccccn2c1CN1CCC(Cc2ccccc2)CC1)N1CCCC1	none
Cc1ccc(-c2nc(-c3ccncc3)no2)cc1Cl	none
CC(=O)Nc1cccc2c1C(=O)N(c1ccccc1C)C2=O	none

Screening data deposited in PubChem by several laboratories.
